# Rango dissoc inh – inhibition of RanGTP-driven Rango-importin beta dissociation; O95149+P62826; Biochemical FRET Rango-importin beta, RanGTP-induced dissociation; Potency, µM (highest dose often 46.1 µM); 0.071% of 340,000 active; calls by dose curve; further: nearly all actives have a fitted effect of over 45% in size
#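 Two FRET readings bracket the reaction: one 5 min after compound meets Rango–importin beta, another 45 min after RanGTP-RCC1 (0.6 uM Ran, 0.2 uM RCC1, 2 mM GTP) is added. Only the second defines inhibition.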
# Abeta rescue – compounds reversing amyloid beta toxicity in yeast; yeast expressing A-beta42, growth rescue, OD600, 48 h; response scale: 0% DMSO, 100% iron-clioquinol control; Potency, µM (top dose mostly 46.1 µM), usual class: activators; 0.063% of 410,000 active; further: nearly all actives have a fitted effect of over 55% in size
#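 Yeast A-beta toxicity model in growth medium with pinned compounds, 48 h at 30 C; growth read as absorbance at 600 nm. Normalized to FeCl3/clioquinol equimolar mix (positive) and DMSO (negative).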
# S-ASM inh – human S-ASM enzyme inhibition; Potency, µM (doses to about 57.5 µM), most hits filed as inhibitors; AID 504937; placental ASM, HMU-PC fluorogenic substrate, 60 min; P17405; 0.006% of 340,000 active
#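 HMU-PC0 cleavage (9 uM final) by human placental ASM, 60 min at 37 °C following 10 min compound exposure at RT; stopped at pH 10, fluorescence Ex 386/Em 447 nm.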
# aSyn rescue – inhibitors of alpha-synuclein toxicity in yeast. Yeast expressing alpha-synuclein, growth rescue, BacTiter-Glo, 24 h. Potency, µM (highest dose often 46.1 µM), hits mostly activators. 0.14% of 370,000 active; further: nearly all actives have a fitted effect of over 65% in size
#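 Readout is rescue of growth in alpha-synuclein-expressing yeast, so inhibitors of toxicity appear as activators. Growth after 24 hr at 30 deg C in galactose medium is quantified by luminescence.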
# TDP-43 yeast inh – rescues yeast growth from TDP-43 toxicity; TDP-43 expressing yeast growth rescue, BacTiter-Glo, 24 h; 1.8% of 410,000 active; Potency, µM (titrated, usually from 46.1 µM), actives largely listed as activators; AID 652104; further: nearly all actives have a fitted effect of over 50% in size
#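 Growth rescue of TDP-43-toxic yeast measured as ATP luminescence (BacTiter-Glo). Cells grown to mid-log in raffinose, induced in galactose at OD600=0.02, exposed to compound 24 hr at 30 deg C.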
# Rango-impB inh – Rango-importin beta binding inhibition; Q14974; Rango CFP/YFP FRET sensor + importin beta, 45 min; Potency, µM (doses to about 92.2 µM); 0.031% of 340,000 active; calls by dose curve; further: nearly all actives have a fitted effect of over 15% in size
# Target sequence (Q14974 whole entry, looked up): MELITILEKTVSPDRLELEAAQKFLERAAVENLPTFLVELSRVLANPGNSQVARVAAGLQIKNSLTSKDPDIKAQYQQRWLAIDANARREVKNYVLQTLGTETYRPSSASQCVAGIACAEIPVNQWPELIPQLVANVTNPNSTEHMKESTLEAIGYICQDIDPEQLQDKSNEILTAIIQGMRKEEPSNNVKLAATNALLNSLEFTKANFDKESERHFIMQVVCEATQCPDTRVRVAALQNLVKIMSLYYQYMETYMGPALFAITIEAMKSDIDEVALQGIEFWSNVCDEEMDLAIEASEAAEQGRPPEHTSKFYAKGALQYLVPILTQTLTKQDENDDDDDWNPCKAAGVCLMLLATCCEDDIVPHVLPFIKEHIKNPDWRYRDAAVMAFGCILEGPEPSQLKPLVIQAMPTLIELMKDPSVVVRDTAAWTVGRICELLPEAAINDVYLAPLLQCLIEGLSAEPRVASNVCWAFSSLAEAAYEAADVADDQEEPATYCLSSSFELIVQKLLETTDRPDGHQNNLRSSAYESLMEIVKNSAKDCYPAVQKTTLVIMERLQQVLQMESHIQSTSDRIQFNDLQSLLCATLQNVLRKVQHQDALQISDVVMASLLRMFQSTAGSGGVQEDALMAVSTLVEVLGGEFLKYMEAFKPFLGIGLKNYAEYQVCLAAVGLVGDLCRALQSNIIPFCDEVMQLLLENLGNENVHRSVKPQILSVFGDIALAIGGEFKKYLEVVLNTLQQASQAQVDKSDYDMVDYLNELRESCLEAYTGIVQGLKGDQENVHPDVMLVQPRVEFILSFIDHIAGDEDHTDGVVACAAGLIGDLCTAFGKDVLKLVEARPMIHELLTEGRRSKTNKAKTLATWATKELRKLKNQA
#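 Inhibition scored from the CFP 486 nm/YFP 530 nm FRET ratio 45 min after adding 0.125 microM importin beta to 50 nM Rango biosensor preincubated 5 min with compound (room temperature, PBS with DTT, Tween-20, BSA). No-importin wells as positive control.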
# Numbers stand for hits; i = inactive; ? = inconclusive; nt = no result shown; [ ] = another dose, or the depositor's remark. Only some compounds are listed: those with a hit (about 2% of all), similar ones and a draw of the others. Unless noted, the call rests on the fitted dose curve; in most records, active means well fitted curve in the direction sought with a large enough effect; inconclusive means small, poorly fitted or top-dose-only effect, or another doubt; inactive means no such curve, though single readings can be large; an effect the other way counts as inactive or inconclusive.
SMILES,Rango dissoc inh,Abeta rescue,S-ASM inh,aSyn rescue,TDP-43 yeast inh,Rango-impB inh
O=C(N/N=C\c1cc(Br)cs1)C1COc2ccccc2O1 (stereo not given),i,?,i,i,35µM,i
CSc1nn(CC(=O)Nc2ccc(C)cc2C)c(N)c1S(=O)(=O)c1ccc(Cl)cc1,nt,i,nt,nt,i,nt
CC(C)(C)c1cc(NC(=O)COc2ccc(Br)cc2)n(-c2ccccc2)n1,i,i,i,i,20µM,i
O=C(CCS(=O)(=O)c1nc(-c2ccc3c(c2)OCO3)cc(C(F)(F)F)n1)Nc1ccccc1F,nt,i,nt,nt,22.4µM,nt
CC(C)Cn1c(SCc2cccc(F)c2)nc2ccsc2c1=O,nt,i,nt,i,i,nt
O=C(N/N=C/C=C/c1ccccc1)c1ccncc1,i,i,i,i,i,i
CC(C)c1ccc(Nc2c(-c3ccccc3O)nc3cnccn23)cc1,nt,i,nt,nt,25µM,nt
O=C1CC(C(=O)N2CCN(Cc3ccccc3)CC2)CN1Cc1ccccc1 (stereo not given),i,i,i,i,i,i
CC1CCCCN1C(=O)c1cccc(NC2=C(Cl)C(=O)N(Cc3ccccc3)C2=O)c1 (stereo not given),i,i,i,i,17.8µM,?
CC(=O)/C=C1\OCc2cc(OCc3ccccc3)ccc21,nt,i,nt,i,10µM,nt
COc1ccccc1CNS(=O)(=O)c1ccc(Cl)s1,i,i,i,i,13µM,i
Cc1cc(C)c(S(=O)(=O)NCCc2ccccc2)c(C)c1,i,i,i,20µM,i,?
O=C1NCCc2c1[nH]c1ccccc21,i,i,i,i,i,i
Cn1ccc2c(-c3ccc(C(C)(C)C)cc3)cc3c(c21)C1CCC3C1 (stereo not given),nt,i,nt,i,i,nt
COc1ccc(-c2cc3c(c4c2ccn4C)C2CCC3O2)cn1 (stereo not given),nt,i,nt,?,12.6µM,nt
CN(C)CC(=O)Nc1nc(-c2ccccc2)cs1,i,i,i,i,i,i
Fc1cccc(Cc2c(-c3ccco3)nc3c4ccccc4ccn23)c1,nt,i,nt,i,35.5µM,nt
S=C(NCc1ccco1)N1CCN(c2cccc(Cl)c2)CC1,i,12.6µM,i,i,i,i
COc1ccccc1-c1cc(C(F)(F)F)nc(S(=O)(=O)CCCC(=O)Nc2cccnc2Cl)n1,i,i,i,i,12.6µM,i
COc1cc2ncc(S(=O)(=O)c3ccccc3)c(N3CCC4(CC3)OCCO4)c2cc1OC,i,i,i,i,?,i
CCc1ccccc1NC(=O)N1CC(CC)Oc2ccc(Cl)cc21 (stereo not given),nt,i,nt,nt,i,nt
O=C(N/N=C/C(Br)=C/c1ccccc1)c1ccccc1F,i,i,i,i,14µM,i
COC(=O)c1ccc(NC(=O)c2nc(SCc3ccccc3F)ncc2Cl)cc1,nt,nt,nt,i,nt,nt
CCCCn1c(N)c(S(=O)(=O)c2ccc(C)cc2)c2nc3ccccc3nc21,?,i,i,i,i,?
COc1ccc(C2=CC(c3ccc(F)cc3)n3ncc(C(=O)Nc4ccc(C)cc4)c3N2)cc1 (stereo not given),nt,i,nt,nt,i,nt
SMILES,Rango dissoc inh,Abeta rescue,S-ASM inh,aSyn rescue,TDP-43 yeast inh,Rango-impB inh
CC=Cc1cc(OC)c2c(c1)C(C)C(c1ccc(O)c(OC)c1)O2 (stereo not given),i,i,i,?,35.5µM,i
COc1cc(-c2nc3cnccn3c2Nc2ccc(C(C)C)cc2)ccc1O,i,i,i,i,i,i
O=[N+]([O-])c1ccccc1/C=N/n1c(C2CCCCC2)n[nH]c1=S,i,i,i,i,32µM,i
COc1ccc(/C=C/C(=O)NC(=S)NNC(=O)c2ccco2)cc1OC,i,i,i,i,i,i
Cc1cccc(CCNC(=O)c2nc(-c3ccc(Cl)cc3)n3c2CCCCC3)c1,nt,i,nt,nt,?,nt
Cc1ccc(CN2CC(C(=O)N3CCN(c4ccccc4Cl)CC3)CC2=O)cc1 (stereo not given),i,i,i,i[1.84 µM],35µM,i
O=C(Sc1nnc(-c2ccccc2)o1)N1c2ccccc2Sc2ccccc21,i,?,i,i,11.2µM,i
Cc1ccc2cc(C(c3nnnn3Cc3ccccc3)N3CCc4ccccc43)c(=O)[nH]c2c1 (stereo not given),23µM,i,i,i,i,?
CC(=O)c1cccc(NC(=O)CCc2c(C)nc3c(c(C)nn3-c3ccccc3)c2C)c1,nt,i,nt,nt,6.3µM,nt
COc1ccc(-c2noc(=O)n2Cc2ccccc2Cl)cc1,i,i,i,i,20µM,i
CCN(CC)CCCNC(=S)N1CCN(c2nc(-c3ccccc3)cs2)CC1,i,i,i,i,i[1.82 µM],i
COc1ccccc1-c1nnc2sc(COc3ccc(F)cc3)nn12,i,i,i,i,11µM,i
CC(C)c1ccc(/C=N/Nc2ccc(C(=O)O)cc2)cc1,i,i,i,i,11µM,i
Cc1cccc(NC(=O)Cc2ccc(-c3ccccc3)cc2)n1,i,i,i,i,11µM,i
CC1CCN(C(=O)C2COc3ccccc3C2)CC1 (stereo not given),nt,i,nt,nt,?,nt
Cc1nn(Cc2ccc(C(=O)Nc3ccccc3C(F)(F)F)o2)c(C)c1Br,i,i,i,nt,12.6µM,i
O=C(c1ccco1)N1CCN(S(=O)(=O)c2c(Cl)cccc2Cl)CC1,i,i,i,i,16µM,i
N/C(Cc1ccc([N+](=O)[O-])cc1)=N\OC(=O)c1ccccc1F,i,i,i,i,11µM,i
CC(=O)N1CCc2cc(CNS(=O)(=O)c3ccc(Cl)s3)ccc21,nt,i,nt,nt,?,nt
CCOC(=O)C1=CN(Cc2cccc(F)c2)S(=O)(=O)NC1c1ccc(Br)cc1F (stereo not given),i,i,i,i,15.8µM,i
COc1ccc(Cl)cc1S(=O)(=O)N1CCN(C(=O)c2ccco2)CC1,i,i[9.22 µM],i,i,i,i
O=C1NN=C(c2ccc(Cl)cc2)CC1c1c[nH]c2ccccc12 (stereo not given),i,i,i,i,i,i
O=C(Cc1ccc(F)cc1)NCCc1csc(-c2cccc(F)c2)n1,nt,i,nt,nt,11µM,nt
CC1CCN(C(=O)Nc2ccc3nc(-c4ccco4)c(-c4ccco4)nc3c2)CC1,nt,nt,nt,i,nt,nt
COc1ccc(S(=O)(=O)c2ccc(O)cc2)cc1,i,i,i,i,i,i
COc1cccc(NC(=O)COc2ccccc2C(=O)Nc2ccccc2)c1,nt,nt,nt,i,nt,nt
COc1ccc(NC(=O)C(=O)NCC(c2ccc3c(c2)OCO3)N2CCN(C)CC2)cc1 (stereo not given),nt,i,nt,nt,i,nt
COc1c([N+](=O)[O-])ccc(N)c1N,nt,nt,nt,i,nt,nt
CN1CCN(c2ccccc2NC(=O)c2ccc(F)cc2)CC1,i,i,i,i,i,i
CCOC(=O)c1cc2c(C)n(-c3ccc(C)cc3)c(C)c2ccc1=O,?,i,i,i,20µM,?
